Source: PubChem (National Center for Advancing Translational Sciences (NCATS))
Rows were chosen to be rich in hits. Some 12% of all compounds tested hit in one or more screens of this group.
Sfp inh: qHTS Assay for Inhibitors of Bacillus subtilis Sfp phosphopantetheinyl transferase (PPTase); Biochemical Sfp PPTase activity, qHTS; Potency, µM, without a hit: largest response in the series, negative = inhibition, actives largely listed as inhibitors; actives 3.5% (n = 310,000); 4'-phosphopantetheinyl transferase ffp (Bacillus subtilis), Q9F4F7;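 note: the enzyme is Sfp with the accession as filed and its product quenches rhodamine fluorescence; 0% = enzyme reaction without inhibitor and -100% = no enzyme wells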
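Fluorescence-quenching assay: 15 nM Sfp-PPTase preincubated 15 min at room temperature with compound, then 5 uM rhodamine-CoA and 12.5 uM BHQ-2-labelled YbbR peptide added. Fluorescence (ex 525/em 598 nm) read at start and after 30 min; difference gives rate.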
JMJD2A Tudor: qHTS Assay for Inhibitors of JMJD2A-Tudor Domain; actives 4.4% (n = 390,000); AID 504339, 2011; Potency, µM (titrated, usually from 114 µM), for inactives: at the top dose activity change, negative = inhibition, hits mostly inhibitors; AlphaScreen JMJD2A-Tudor / H3K4me3 peptide binding; Lysine-specific demethylase 4A (Homo sapiens), O75164; note: % is set by controls: 0 for no effect and ±100 for the full control effect; nearly all actives have a fitted effect of over 50% in size
PLK1 PBD inh: qHTS for Inhibitors of PLK1-PDB (polo-like kinase 1 - polo-box domain): Primary Screen | Serine/threonine-protein kinase PLK1 (Homo sapiens), P53350 | Plk1 PBD binding of FITC phosphopeptide, fluorescence polarization | Potency, µM, without a hit: max response, negative = inhibition, most hits filed as inhibitors | actives 2.8% (n = 360,000); note: series mostly up to about 57 µM; % is set by controls: 0 for no effect and ±100 for the full control effect; nearly all actives have a fitted effect of over 65% in size
BAZ2B block: qHTS Assay for Inhibitors of BAZ2B; Bromodomain adjacent to zinc finger domain protein 2B (Homo sapiens), Q9UIF8; AlphaScreen BAZ2B-H3K14Ac peptide displacement; Potency, µM (series often up to 114 µM), for the others: top-dose activity change, negative = inhibition, most hits filed as inhibitors; actives 4.4% (n = 360,000); AID 504333, 2011; note: % is set by controls: 0 for no effect and ±100 for the full control effect; nearly all actives have a fitted effect of over 60% in size
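In this displacement format the biotinylated H3(5-23) peptide acetylated at Lys14 serves as ligand at 50 nM, with BAZ2B at 50 nM in PBS pH 7.4 containing 0.01% Tween-20. Donor and acceptor beads are 10 ug/mL final.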
HP1b binding inh: HTS for Inhibitors of HP1-beta Chromodomain Interactions with Methylated Histone Tails; AlphaScreen HP1-beta / biotin-H3K9me3 peptide binding; Potency, µM (top dose mostly 114 µM), for the others: at the top dose activity change, negative = inhibition, actives largely listed as inhibitors; actives 0.56% (n = 390,000); AID 540317, 2011; note: nearly all actives have a fitted effect of over 70% in size
Target sequence (P83916 whole entry, looked up): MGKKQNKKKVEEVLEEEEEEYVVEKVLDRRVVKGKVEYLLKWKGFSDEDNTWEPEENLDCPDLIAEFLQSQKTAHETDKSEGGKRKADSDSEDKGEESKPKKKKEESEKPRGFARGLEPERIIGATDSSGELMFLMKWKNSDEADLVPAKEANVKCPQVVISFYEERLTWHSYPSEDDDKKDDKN
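AlphaScreen: HP1-beta (50 nM) preformed 30 min with biotin-H3(1-18)K9me3 peptide (50 nM) in PBS pH 7.4, 0.01% Tween-20. Compound added for 30 min at RT, then streptavidin donor/nickel chelate acceptor beads (10 ug/mL) for 30 min.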
G9a block: qHTS Assay for Inhibitors of Histone Lysine Methyltransferase G9a; Histone-lysine N-methyltransferase EHMT2 (Homo sapiens), Q96KQ7; G9a H3K9 monomethylation, AlphaScreen, 2 h; Potency, µM (titrated, usually from 102 µM), for the others: top-dose activity, negative = inhibition, actives largely listed as inhibitors; actives 8.8% (n = 350,000); AID 504332, 2011; note: % is set by controls: 0 for no effect and ±100 for the full control effect; nearly all actives have a fitted effect of over 75% in size
Target sequence (Q96KQ7 913-1193 limits assumed): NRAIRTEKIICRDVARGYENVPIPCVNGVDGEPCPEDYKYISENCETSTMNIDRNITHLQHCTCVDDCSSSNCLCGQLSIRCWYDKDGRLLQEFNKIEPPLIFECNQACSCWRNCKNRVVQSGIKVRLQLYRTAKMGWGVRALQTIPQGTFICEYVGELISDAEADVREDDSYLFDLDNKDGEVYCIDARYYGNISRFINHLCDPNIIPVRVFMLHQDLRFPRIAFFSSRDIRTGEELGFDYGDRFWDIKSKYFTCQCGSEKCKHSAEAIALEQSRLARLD
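Chemiluminescent proximity detection of H3K9 monomethylation, read after 10 min bead incubation in the dark. Reaction: 20 nM G9a, 500 nM biotin-H3K9 peptide, 20 uM SAM cofactor, 2 h, room temperature, following 15 min enzyme-compound preincubation.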
* hit, by the source's call; ? = inconclusive; . = no result shown; [ ] = dose if it differs, or a comment. Calls come from the whole dose curve; as a rule, active = well fitted curve in the direction sought with a large enough effect; inconclusive = small, poorly fitted or top-dose-only effect, or another doubt; inactive = no such curve, though single readings can be large; an effect the other way counts as inactive or inconclusive. Potency is the fitted concentration of half-maximal effect.

SMILES	Sfp inh	JMJD2A Tudor	PLK1 PBD inh	BAZ2B block	HP1b binding inh	G9a block
CN(/C=C/C(=C\C=[N+](C)c1ccccc1)OCCCS(=O)(=O)[O-])c1ccccc1	79µM*	-17%	36%	15%	8%	.
COC(=O)C(C)Sc1ncnc2c1nnn2-c1ccc(F)cc1 (stereo not given)	6%	16%	-8%	10%	120%	43%
CCN(CC)C(=O)C1=C(C)N(Cc2ccccc2)C(=O)C(CC(=O)NCCc2ccccn2)C1 (stereo not given)	.	.	-4%	.	.	.
O=C(NCCc1ccc(Cl)cc1Cl)c1ccc2nc[nH]c2c1	15%	-3%	1%	-3%	58%	.
COc1ccc(NC(=S)N(Cc2ccc(Cl)cc2)Cc2ccc(C(=O)O)cc2)cc1Cl	50µM*	-25%	?	?	12%	?
O=S(=O)(c1ccc(Br)cc1)c1nc(-c2cccs2)oc1SCc1ccccc1F	.	-6%	.	-6%	31%	5%[59 µM]
CC(C)CSc1oc(-c2ccco2)nc1S(=O)(=O)c1ccccc1	-6%	4%	-18%	-20%	63%	35µM*
COC(=O)CCC(=O)Nc1ccc(NC(=O)CCC(=O)OC)cc1	-4%	-1%	-2%	13%	57%	?
Cc1ccccc1NC(=O)C1c2cccc[n+]2CC(=O)N1Cc1ccc2c(c1)OCO2 (stereo not given)	-12%	?	-29%	-21%	15%	11µM*
CC(=O)Nc1ccc(S(=O)(=O)NC(CSc2ccc(C(=O)O)cc2[N+](=O)[O-])C(=O)O)cc1 (stereo not given)	-21%	-3%	-17%	?	55%	50µM*
CC1(C)Cc2ccccc2-c2n[nH]c(=S)n21	45µM*	3.2µM*	?	-16%	-2%	13µM*
COc1ccc(-c2cc(C(=O)NC(Cc3cc4ccccc4[nH]3)C(=O)O)c(C)o2)cc1OC (stereo not given)	22µM*	-35%	?	-30%	?	32µM*
COc1cccc(C(c2nnnn2C(C)(C)C)N2CCN(C3CCCCC3)CC2)c1OC (stereo not given)	17%	-8%	-4%	5%	24%	0%
CC1(C)c2ccccc2N2CCC(=O)NC21/C=C/c1ccco1 (stereo not given)	40µM*	-18%	-1%	?	7%	40µM*
O=C(O)c1ccc(N2CCCCC2)cc1O	-3%	-8%	2%	-5%	37%	.
O=C(COc1ccccc1)Nc1nnc(-c2ccc3c(c2)CCCC3)o1	11%	-16%	-13%	-2%	44%	1%[59 µM]
Cc1ccccc1C(=O)N1CCC(C(=O)N(CC(C)C)c2c(N)n(CC(C)C)c(=O)[nH]c2=O)CC1	.	-14%	3%	4%	28%	15%[12.7 µM]
c1ccc(CSc2nnc(-c3ccco3)o2)cc1	13%	0%	0%	1%	17%	38%
O=c1c(C(c2ccc(F)cc2)c2c(O)nc3n(c2=O)CCS3)c(O)nc2n1CCS2	-22%	2%	19µM*	-3%	20%	25%[12.7 µM]
COc1cc(C(=O)ON=C2C(C)=CC(=O)C=C2C)cc(OC)c1OC	0%	-12%	?	?	21%	32µM*
OC(CNCc1ccco1)Cn1c2ccccc2c2ccccc21 (stereo not given)	7%	?	0%	?	-9%	50µM*
COc1ccc(OC)c(NC(=O)c2c(NCc3ccc(OC)c(OC)c3)sc3c2CCC3)c1	.	?	.	-22%	-6%	?
